# HSP90 inh – blocks HSP90-mediated luciferase refolding in reticulocyte lysate. Rabbit reticulocyte lysate, luciferase refolding luminescence, 3 h. inhibition, % at 5.6 µM. hit rate 0.91% among 290,000;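 active means inhibition above the screen-wide mean plus 3 SD, computed separately per campaign, cut at about 16% in these data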;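 further: 0% = DMSO wells and 100% = 60 µM geldanamycin wells; inhibitors lower the luminescence because luciferase stays unfolded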
# HSF-1 act – increases HSF-1 driven luciferase reporter signal; NIH3T3-HGL HSF-1 luciferase reporter, MG132, 8 h; 100% = twice DMSO control signal; activation, % at 9 µM; hit rate 1.7% among 300,000;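 active means mean replicate activation of at least 50% with a set share of replicates each reaching 50%; inconclusive means only one of those two conditions met; inactive means mean below 50% and too few replicates reaching it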;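 further: 0% = median of the neutral control wells and 100% = twice that signal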
# EBV LMP1 NFkB – reduces LMP1-driven NF-kappaB luciferase signal. LMP1-induced NF-kappaB luciferase reporter cells, luminescence. inhibition, % at 12.5 µM. hit rate 0.69% among 350,000; in the data active means inhibition above about 41%; inconclusive means no clear call, values can overlap the other calls;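 further: 0% = neutral control wells and 100% = reference inhibitor control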
# TROY NFkB inh – TROY signaling inhibition. Q293 LMP1-TROYcd NF-kB luciferase reporter, 4 h. inhibition, % at 10 µM. hit rate 0.98% among 360,000. AID 1347056;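 active means compounds whose plate-normalised and pattern-corrected inhibition of the luciferase reporter signal at the single screening dose is 50% or more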
# TWEAK-Fn14 inh – blocks TWEAK-Fn14 interaction in a reporter cell assay; TWEAK-stimulated Fn14 reporter cells, luciferase luminescence, 8 h; inhibition, % at 10 µM; hit rate 2% among 360,000; in the data active means inhibition above about 50%
# HSF1 inhib – HSF1 inhibition; NIH3T3-HGL HSE-luciferase, MG132-induced, luminescence 8 h; stronger effect = lower value; activity change, negative = inhibition, % at 7.5 µM (by protocol); hit rate 0.77% among 300,000; AID 2098;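 active means more than half of replicate wells show activity change below -50%, luminescence cut by over half; inconclusive means some wells, but at most half, below -50%; inactive means no replicate well below -50%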;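 further: luciferase reports HSF-1 transcriptional activity via heat shock element; 0% = median of DMSO wells and -100% = zero luminescence signal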
# The depositor's hits bear a star; u = inconclusive; x = no result given. An excerpt weighted towards active compounds, which were near 4.7% of everything screened.
SMILES,HSP90 inh,HSF-1 act,EBV LMP1 NFkB,TROY NFkB inh,TWEAK-Fn14 inh,HSF1 inhib
CCOC(=O)/C(C#N)=C1/C=C(C)NC(c2ccccc2O)=N1,-1,-6,-9,54*,57*,13
Cc1cc(C2C(=O)NC(=O)C2=O)c(C)cc1Br (stereo not given),x,x,1,6,7,x
Fc1c(F)c(F)c(CSc2nc3ccccc3[nH]2)c(F)c1F,-1,56*,-14,-29,-15,33
O=C(O)C(c1ccccc1)C1CCCCC1O (stereo not given),x,x,-3,12,15,x
O=C(O)c1ccc(-c2nnn(Cc3ccccc3F)n2)cc1,0,12,-6,6,-3,17
COc1cc2c(c(OC)c1OC)-c1ccc(SC)c(=O)cc1C(N)CC2 (stereo not given),x,x,3,8,-2,x
COP(=O)(OC)c1nc(-c2cccc3ccccc23)oc1NCc1ccccc1,-4,87*,5,9,4,25
COc1cc(C=NO)nc(-c2ccccn2)c1,x,x,57*,10,0,x
Cc1ccccc1CSCc1nc(N)nc(Nc2ccccc2C)n1,-3,22,1,-29,7,21
COC(=O)[C@]12CCCCC=C1N(Cc1ccco1)C(=O)[C@H](CC(=O)N1CCCCC1)C2,x,x,x,0,6,x
CCOC(=O)c1cc(-c2ccccc2)sc1NC(=O)C(C)C,0,10,8,-3,-1,-8
CC(=O)NC(=S)Nc1cccc(S(=O)(=O)NC2=NCCC2)c1,-5,-81,6,1,2,-76*
O=C(Oc1c(-c2ccccc2Cl)oc2ccccc2c1=O)c1ccc(Cl)cc1,-4,-65,-21,37,50*,-54*
CC(C)c1ccc(/C=C/C(=O)NC2=NCCS2)cc1,1,48,x,x,x,22
CC1(C)CC(=O)C2=C(C1)Nc1ccccc1NC2c1cccnc1 (stereo not given),x,-25,-5,6,0,-9
CNC(=O)C[C@H]1C(=O)N(Cc2ccccc2)C[C@@H]1C,x,x,9,9,-26,x
CCNc1nc(NC(C)C)nc(-c2ccncc2)n1,x,x,x,20,23,x
O=C(COC(=O)c1nc(Cl)c(Cl)c(Cl)c1Cl)NCc1ccccc1,x,x,-30,32,85*,x
C(=N\Nc1nc2ccccc2[nH]1)/c1cccc2nccnc12,2,64*,47*,-19,3,58
CCCCN1CC(N2CCN(C(=O)c3ccco3)CC2)CS1(=O)=O (stereo not given),x,x,x,-2,-9,x
Cc1noc2ncnc(Sc3ccccc3Cl)c12,5,23,-1,54*,17,24
CCOC(=O)c1[nH]c(C)c(C(=O)NCCC2=CCCCC2)c1C,-3,61*,-18,-12,-15,36
Cn1c(SCC(=O)NCC2CCCO2)ncc(C(=O)Nc2ccc(Cl)cc2)c1=O (stereo not given),x,57*,-22,-7,4,29
CCC(=O)Nc1ccc(S(=O)(=O)NC[C@H]2O[C@@H](n3cnc4c(=O)[nH]c(N)nc43)[C@H](O)[C@@H]2O)cc1,x,x,x,-10,-13,x
CCc1ccc(OCc2nc(-c3ccccn3)no2)c(Br)c1,14,37,-33,45,59*,6
SMILES,HSP90 inh,HSF-1 act,EBV LMP1 NFkB,TROY NFkB inh,TWEAK-Fn14 inh,HSF1 inhib
CCCn1cc(SCC(=O)NCC2CCCO2)c2ccccc21 (stereo not given),2,12,-8,-40,0,4
COC(=O)[C@]12CCCCC=C1N(CCC1=CCCCC1)C(=O)[C@H](CC(=O)N1CCC(c3ccccc3)CC1)C2,x,x,x,17,24,x
COc1ccccc1N1CCN(C(=O)c2ccc3c(=O)n(Cc4ccco4)c(=S)[nH]c3c2)CC1,4,88*,-10,-5,5,49
C[C@@]12C(=O)N(Cc3ccccc3)CC(=O)N1[C@H](/C=C/c1ccccc1)[C@@H]1C(=O)N(c3ccccc3)C(=O)[C@@H]12,-2,1,82*,x,x,4
CCOC(=O)C1(C)CCCN(C(=O)c2cc(C#N)cs2)C1 (stereo not given),x,x,x,-4,9,x
CCOC(=O)Cn1nnnc1CN(Cc1cccs1)Cc1cc2cc(C)ccc2[nH]c1=O,3,9,0,-7,4,9
Cc1ccccc1NS(=O)(=O)c1ccc(F)cc1,2,-1,1,-7,22,3
Cc1ccc(NC(=O)Nc2nnc(-c3ccncc3)s2)cc1C,-5,-11,15,36,82*,-2
N#C/C(=C/c1ccc(N2CCOCC2)o1)c1ccc(Br)cc1,3,94*,-51,17,14,80
CCC(=O)N1CCC1(C)C(=O)Nc1ccc(OC(F)F)cc1 (stereo not given),x,x,x,4,-4,x
O=C(Nc1ccccn1)c1ccc2c(=O)n3c(nc2c1)CCCCC3,x,x,-5,13,56*,x
CCOc1cc2c(cc1OCC)C(c1ccc(OC)cc1)N(c1ccccc1)C(=O)C2 (stereo not given),2,-90,-6,-8,-8,-85*
COc1ccccc1CN(C)C(=O)c1cc(-c2cccs2)nc2ccccc12,2,-43,3,30,74*,-32
C[C@@H]1CN([C@H](C)CO)S(=O)(=O)c2ccc(C#Cc3cccc(F)c3)cc2O[C@@H]1CN(C)C(=O)CN1CCOCC1,x,x,3,-1,8,x
Cn1c(SCc2ccccc2Cl)nc2ccccc21,0,93*,-42,-26,-17,40
O=C(O)CSCC(=O)Nc1ccc(Cl)cc1C(F)(F)F,2,1,3,3,-49,-1
CC(C)S(=O)(=O)N1CCCC(c2cc(C(=O)Nc3ccc(F)c(Cl)c3)no2)C1 (stereo not given),x,x,x,-8,-15,x
CCCCc1cc(O)c(CCCC)c(O)c1,-3,182*,-11,4,-13,127
Cc1ccc(Cn2cccc(-c3nc4ccccc4s3)c2=O)cc1,-2,106*,-49,-16,32,53
COC(=O)c1ccc(N(CC(=O)NC2CCCCC2)C(=O)CNC(=O)c2ccco2)cc1,0,71*,-5,6,-17,28
CCOC(=O)N(C)c1c(CC)nc2c(OCc3ccc(Cl)cc3)cccn12,x,x,x,-2,29,x

# Screens from PubChem.
